Experimental data reported in ChEMBL document CHEMBL5724796, “Tm Shift (DSF) assay results for EUbOPEN Chemogenomics Library” (2024).
Residues, ends and D or L forms follow the SMILES beside them. *: point of attachment. Cbz = O=C(OCc1ccccc1)*; CH2F = FC*

Legend:
Settings in all cases: Compound concentration 20.0 uM
[1] = biological target: Tyrosine-protein kinase ABL1 (Homo sapiens) (UniProt P00519)
[2] = biological target: Bromodomain-containing protein 4 (Homo sapiens) (UniProt O60885)
[3] = biological target: Cyclin-dependent kinase 2 (Homo sapiens) (UniProt P24941)
[4] = biological target: Casein kinase I isoform delta (Homo sapiens) (UniProt P48730)
Sequence of Casein kinase I isoform delta (Homo sapiens) (P48730 whole entry, looked up, canonical isoform): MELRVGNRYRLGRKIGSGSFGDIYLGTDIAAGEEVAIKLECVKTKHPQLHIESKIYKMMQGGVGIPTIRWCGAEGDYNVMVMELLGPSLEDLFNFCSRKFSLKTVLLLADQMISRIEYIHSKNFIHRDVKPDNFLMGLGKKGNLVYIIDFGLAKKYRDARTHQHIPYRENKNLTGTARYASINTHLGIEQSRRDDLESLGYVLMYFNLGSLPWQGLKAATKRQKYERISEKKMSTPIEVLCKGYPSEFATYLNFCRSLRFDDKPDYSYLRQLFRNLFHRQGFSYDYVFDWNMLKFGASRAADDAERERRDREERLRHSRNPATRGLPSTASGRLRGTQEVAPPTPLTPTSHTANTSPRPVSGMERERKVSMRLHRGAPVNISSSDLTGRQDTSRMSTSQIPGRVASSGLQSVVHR

[5] = biological target: Glycogen synthase kinase-3 beta (Homo sapiens) (UniProt P49841)
Sequence of Glycogen synthase kinase-3 beta (Homo sapiens) (P49841 whole entry, looked up): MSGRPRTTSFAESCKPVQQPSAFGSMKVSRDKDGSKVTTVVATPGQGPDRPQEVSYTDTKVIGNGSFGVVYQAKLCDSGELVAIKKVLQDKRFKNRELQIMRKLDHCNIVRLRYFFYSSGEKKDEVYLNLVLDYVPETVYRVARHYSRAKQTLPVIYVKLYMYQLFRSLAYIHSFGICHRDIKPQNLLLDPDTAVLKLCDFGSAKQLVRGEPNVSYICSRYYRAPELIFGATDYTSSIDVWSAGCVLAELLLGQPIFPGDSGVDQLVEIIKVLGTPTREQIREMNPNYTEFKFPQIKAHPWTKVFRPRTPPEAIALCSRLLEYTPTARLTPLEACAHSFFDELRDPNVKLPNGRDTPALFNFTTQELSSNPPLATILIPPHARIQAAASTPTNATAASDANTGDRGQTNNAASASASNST

[6] = biological target: Mitogen-activated protein kinase 1 (Homo sapiens) (UniProt P28482)
Sequence of Mitogen-activated protein kinase 1 (Homo sapiens) (P28482 whole entry): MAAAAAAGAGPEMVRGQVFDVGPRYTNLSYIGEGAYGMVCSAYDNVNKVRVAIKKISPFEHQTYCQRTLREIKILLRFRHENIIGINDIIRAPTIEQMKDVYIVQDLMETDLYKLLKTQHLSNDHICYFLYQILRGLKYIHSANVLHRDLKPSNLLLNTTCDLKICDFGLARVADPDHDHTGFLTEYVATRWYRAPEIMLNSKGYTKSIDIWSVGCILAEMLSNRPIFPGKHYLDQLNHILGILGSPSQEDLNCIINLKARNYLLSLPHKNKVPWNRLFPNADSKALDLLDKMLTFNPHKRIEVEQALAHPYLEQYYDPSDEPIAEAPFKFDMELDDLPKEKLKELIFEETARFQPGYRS

[7] = biological target: T1, Aurora kinase A (Homo sapiens) (UniProt O14965)
T1 sequence (whole entry): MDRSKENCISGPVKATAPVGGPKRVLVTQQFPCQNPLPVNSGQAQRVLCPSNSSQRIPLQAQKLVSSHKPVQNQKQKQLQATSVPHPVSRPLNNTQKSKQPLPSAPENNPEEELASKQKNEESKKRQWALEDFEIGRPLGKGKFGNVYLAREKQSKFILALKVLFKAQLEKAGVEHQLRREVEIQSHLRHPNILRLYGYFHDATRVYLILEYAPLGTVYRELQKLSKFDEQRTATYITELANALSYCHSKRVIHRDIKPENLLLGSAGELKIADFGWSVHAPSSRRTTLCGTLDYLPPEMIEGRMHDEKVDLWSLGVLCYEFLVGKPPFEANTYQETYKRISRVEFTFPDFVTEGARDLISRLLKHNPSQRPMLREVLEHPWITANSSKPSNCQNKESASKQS

[8] = biological target: T2, Transcription intermediary factor 1-alpha (Homo sapiens) (UniProt O15164)
T2 sequence (whole entry): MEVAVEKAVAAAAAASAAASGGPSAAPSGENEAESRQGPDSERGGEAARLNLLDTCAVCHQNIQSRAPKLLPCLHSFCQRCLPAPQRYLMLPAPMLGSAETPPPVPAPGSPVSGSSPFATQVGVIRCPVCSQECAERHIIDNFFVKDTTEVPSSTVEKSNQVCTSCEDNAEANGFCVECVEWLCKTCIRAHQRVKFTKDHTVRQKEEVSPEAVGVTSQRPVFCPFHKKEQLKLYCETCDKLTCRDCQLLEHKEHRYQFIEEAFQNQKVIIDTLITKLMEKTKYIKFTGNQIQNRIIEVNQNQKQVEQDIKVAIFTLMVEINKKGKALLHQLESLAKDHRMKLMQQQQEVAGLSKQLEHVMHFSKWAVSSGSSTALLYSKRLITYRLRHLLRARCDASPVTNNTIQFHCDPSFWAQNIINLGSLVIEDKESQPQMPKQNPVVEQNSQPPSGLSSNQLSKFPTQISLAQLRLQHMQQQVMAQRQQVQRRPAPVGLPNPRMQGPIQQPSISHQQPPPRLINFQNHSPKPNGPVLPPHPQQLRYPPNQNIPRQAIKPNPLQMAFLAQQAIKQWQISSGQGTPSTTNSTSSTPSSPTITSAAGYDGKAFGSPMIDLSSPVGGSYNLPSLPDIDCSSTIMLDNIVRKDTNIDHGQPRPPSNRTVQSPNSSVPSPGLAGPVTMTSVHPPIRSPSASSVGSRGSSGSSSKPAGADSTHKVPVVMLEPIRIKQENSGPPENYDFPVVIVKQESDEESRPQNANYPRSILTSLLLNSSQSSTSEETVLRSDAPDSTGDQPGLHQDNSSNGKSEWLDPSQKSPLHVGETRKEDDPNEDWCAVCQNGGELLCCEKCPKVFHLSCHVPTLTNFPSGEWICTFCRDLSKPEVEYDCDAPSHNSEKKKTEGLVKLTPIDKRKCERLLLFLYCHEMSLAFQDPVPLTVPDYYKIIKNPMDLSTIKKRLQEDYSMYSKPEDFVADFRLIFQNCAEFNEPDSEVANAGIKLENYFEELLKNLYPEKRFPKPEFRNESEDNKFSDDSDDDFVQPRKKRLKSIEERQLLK

Sequence of Tyrosine-protein kinase ABL1 (Homo sapiens) (P00519 whole entry): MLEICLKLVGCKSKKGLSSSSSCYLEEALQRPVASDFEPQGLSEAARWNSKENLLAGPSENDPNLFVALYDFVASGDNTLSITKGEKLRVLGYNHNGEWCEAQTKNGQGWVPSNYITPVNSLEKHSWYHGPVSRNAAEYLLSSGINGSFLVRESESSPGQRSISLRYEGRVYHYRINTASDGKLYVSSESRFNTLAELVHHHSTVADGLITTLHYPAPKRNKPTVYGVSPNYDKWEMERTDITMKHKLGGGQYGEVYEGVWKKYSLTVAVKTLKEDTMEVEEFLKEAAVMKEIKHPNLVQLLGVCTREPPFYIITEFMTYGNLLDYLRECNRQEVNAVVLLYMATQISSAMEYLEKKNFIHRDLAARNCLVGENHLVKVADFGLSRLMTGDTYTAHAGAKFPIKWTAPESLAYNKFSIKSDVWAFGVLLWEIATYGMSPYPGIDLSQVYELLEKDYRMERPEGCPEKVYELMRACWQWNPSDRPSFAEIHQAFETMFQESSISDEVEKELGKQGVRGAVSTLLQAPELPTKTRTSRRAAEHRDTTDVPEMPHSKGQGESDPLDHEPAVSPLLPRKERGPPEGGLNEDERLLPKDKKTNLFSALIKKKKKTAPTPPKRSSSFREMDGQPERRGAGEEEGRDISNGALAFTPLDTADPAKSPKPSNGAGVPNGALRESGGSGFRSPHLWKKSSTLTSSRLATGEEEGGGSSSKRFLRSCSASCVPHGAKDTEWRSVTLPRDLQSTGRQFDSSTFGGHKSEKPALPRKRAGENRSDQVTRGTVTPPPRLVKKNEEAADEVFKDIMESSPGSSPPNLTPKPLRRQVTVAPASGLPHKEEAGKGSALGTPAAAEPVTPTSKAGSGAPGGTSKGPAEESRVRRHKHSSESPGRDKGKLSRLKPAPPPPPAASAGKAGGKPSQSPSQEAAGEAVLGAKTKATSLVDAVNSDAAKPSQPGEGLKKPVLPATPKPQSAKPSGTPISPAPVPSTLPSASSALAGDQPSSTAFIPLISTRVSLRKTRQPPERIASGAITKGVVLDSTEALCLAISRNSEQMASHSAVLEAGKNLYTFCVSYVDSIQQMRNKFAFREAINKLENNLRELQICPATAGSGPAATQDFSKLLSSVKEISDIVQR

| SMILES | ΔTm [1] | ΔTm [2] | ΔTm [3] | ΔTm [4] | ΔTm [5] | ΔTm [6] | ΔTm [7] | ΔTm [8] |
| --- | --- | --- | --- | --- | --- | --- | --- | --- |
| CS(=O)(=O)N1CCN(C(=O)c2cnc3ccc(Cl)cc3c2-c2ccc(C3(C#N)CC3)cc2)CC1 | 0.55 °C | -2.94 °C | 0.81 °C | 0.96 °C | 4.93 °C | 0.97 °C | -2.24 °C | -1.2 °C |
| O=C(O)CCNc1cc(N2CCc3ccccc3CC2)nc(-c2ccccn2)n1 | 0.06 °C | 0.28 °C | -0.09 °C | -0.34 °C | 0 °C | -0.2 °C | -1.3 °C | 0.15 °C |
| Cc1ncsc1-c1ccc(CNC(=O)[C@@H]2C[C@@H](O)CN2C(=O)[C@@H](NC(=O)COCCOCCOc2ccc(-c3ccc4ncnc(Nc5ccc(OCc6cccc(F)c6)c(Cl)c5)c4c3)cc2)C(C)(C)C)cc1 | 2.92 °C | 5.48 °C | 5.97 °C | -3.34 °C | 9.57 °C | -2.89 °C | 7.09 °C | 10.8 °C |
| O=C1CCc2cc(OCCCCc3nnnn3C3CCCCC3)ccc2N1 | 0.01 °C | -0.81 °C | -0.24 °C | -0.48 °C | -0.04 °C | 0.01 °C | -1.24 °C | -0.24 °C |
| COc1ccc(-n2c(SCCCN3C(=O)c4cccc5cccc(c45)C3=O)nnc2-c2ccncc2)cc1 | 0.68 °C | -3.3 °C | -0.02 °C | 0.26 °C | -0.45 °C | 0.07 °C | -1.38 °C | 0.1 °C |
| NC(=O)c1cccc(NC(=O)CCC(=O)NCCc2cn(CCNS(=O)(=O)c3cccc(C(=O)O)c3)nn2)c1 | 0.47 °C | -2.59 °C | -0.69 °C | 0.02 °C | -1.06 °C | -1.68 °C | -2.28 °C | -0.11 °C |
| CCS(=O)(=O)Cc1cnc(Oc2ccc(F)cc2F)c(-c2cc(C)c3c(=O)[nH]ccn23)c1 | 0.69 °C | 14.7 °C | 0.81 °C | -0.35 °C | 1.96 °C | 0.23 °C | -0.65 °C | 0.45 °C |
| O=C(CN1CCN(C(=O)c2ccco2)CC1)Nc1cc(C(F)(F)F)ccc1Cl | 0.19 °C | 2.01 °C | 0.06 °C | -0.11 °C | -0.95 °C | 0.07 °C | -1.45 °C | 0.51 °C |
| Cn1c(=O)c2c(nc(N3CCNCC3)n2Cc2nnc(-c3ccc(Cl)c(Cl)c3)o2)n(C)c1=O | 0.59 °C | -3.55 °C | 0.01 °C | 0.33 °C | -0.89 °C | 0.1 °C | -0.39 °C | -0.46 °C |
| COC(=O)[C@H]1[C@H]2C[C@@H]3c4[nH]c5cc(OC)ccc5c4CCN3C[C@H]2C[C@@H](OC(=O)c2cc(OC)c(OC)c(OC)c2)[C@@H]1OC | 0.21 °C | -0.12 °C | 0.11 °C | -0.26 °C | -0.54 °C | 0.12 °C | -0.63 °C | -0.4 °C |
| O=C(NO)c1cnc(NC2(c3ccccc3)CC2)nc1 | -0.47 °C | -1.48 °C | 0.47 °C | 0.23 °C | -0.05 °C | -0.3 °C | -0.41 °C | -1.75 °C |
| COc1cc2c(NC3CCN(C4CCCCC4)CC3)nc(N3CCCN(C(C)C)CC3)nc2cc1OCCCN1CCCCC1 | 0.29 °C | -1.02 °C | 0.48 °C | 0.1 °C | 0.08 °C | -0.69 °C | 0.32 °C | 0.36 °C |
| C[C@@H](Oc1ccc(CNC(=O)c2cccnc2Oc2ccc3c(c2)OCO3)c(F)c1)C(=O)O | 0.69 °C | -1.71 °C | 0.09 °C | -0.5 °C | -0.12 °C | 0.23 °C | -1.52 °C | -0.05 °C |
| Nc1ncnc2c1ncn2[C@@H]1O[C@H](C[C@@H](N)CC[C@H](N)C(=O)O)[C@@H](O)[C@H]1O | 0.31 °C | -2.03 °C | -0.94 °C | 0.18 °C | -1.05 °C | -1.35 °C | -1.45 °C | -0.73 °C |
| O=c1[nH][nH]c(=O)c2cc(OCc3ccccc3F)ccc12 | 3.37 °C | -1.6 °C | 0.72 °C | -6.69 °C | 1.24 °C | -14.6 °C | -0.33 °C | 0 °C |
| Cc1nc(N)c2nnn(C[C@H]3CN(Cc4nccs4)CCO3)c2n1 | 0.44 °C | -3.68 °C | -0.07 °C | -0.32 °C | -0.34 °C | 0.04 °C | -1.7 °C | 1.36 °C |
| Cc1cc(OCCCNCCC(N)=O)ccc1Cc1c(O[C@@H]2O[C@H](CO)[C@@H](O)[C@H](O)[C@H]2O)n[nH]c1C(C)C | 0.54 °C | -1.5 °C | 0.03 °C | -0.12 °C | -0.7 °C | 0.24 °C | -2.37 °C | -0.75 °C |
| CC(=O)OCCN1C(=O)c2c(C)nc3ccc(S(=O)(=O)N4CCOCC4)cc3c2C1=O | -0.43 °C | -1.49 °C | -0.16 °C | 0.13 °C | -0.73 °C | -0.31 °C | -1.13 °C | -1.22 °C |
| CN(C)CCCNC(=O)c1ccc(-c2cc(O)c3ncccc3c2)cc1 | 1.29 °C | 1.76 °C | 0.45 °C | 0.58 °C | 0.54 °C | 0.28 °C | -1.28 °C | 1.21 °C |
| O=C(C=Cc1ccc(O)cc1)c1ccc(O)cc1O | 6.6 °C | 1.51 °C | 1.64 °C | 1.31 °C | 2.87 °C | 1.33 °C | 1.81 °C | -0.03 °C |
| CNc1nccc(CN(CC2CCNCC2)S(=O)(=O)c2ccc(S(=O)(=O)N(Cc3ccc(Cl)cc3)C3CCCC3)cc2)n1 | 0.85 °C | -3.15 °C | 0.06 °C | 0.31 °C | 0.43 °C | 0.57 °C | -2.49 °C | -0.52 °C |
| O=C(NC(Cc1ccccc1)C(=O)NC(Cc1ccccc1)C(=O)CF)OCc1ccccc1 (stereo not drawn) (Cbz-Phe-Phe-CH2F; configuration not given here) | 0.45 °C | -0.83 °C | 0.11 °C | -0.3 °C | 0.04 °C | 0.22 °C | -2.32 °C | 1.22 °C |
